# Laboratory results from ChEMBL document CHEMBL3988442, “University of Dundee, Small-Polar-MMV Screening Library” (2021).
# Screen size: about 85,000 compounds; about 440 (0.52%) showed an effect of 50% or more. This is one part of a sample in which strong results are shown more often than they occur.
# Assay: In vitro enzyme assay to detect hydrolysis of chlorophenol red-beta-D-[…] directly proportional to the number of Toxoplasma stably expressing beta-galactosidase
# Format: functional, organism-based, Toxoplasma gondii
# Set-up: scale not given: in the data most compounds retested in dose-response had high values
SMILES,Percent Effect (50 µM) [%],Percent Effect (10 µM) [%]
CC(NC(=O)C1CCNCC1)c1cccc(F)c1 (stereo unspecified),17.33,–
COC[C@H]1CCC[C@H]1NC(=O)CCn1cncn1,1.07,–
CC(NC(=O)c1ccoc1)C(=O)Nc1nccs1 (stereo unspecified),-8.907,–
CN(Cc1noc(C2CC2)n1)C1CCN(Cc2ccccc2C#N)C1 (stereo unspecified),–,2.644
CC(C)n1cccc1C(=O)NCCc1cncn1C,7.567,–
CC1(c2ccccc2)CCCN(Cc2cncn2C2CCCC2)C1 (stereo unspecified),–,64.76
CN(C)C(=O)C1CCN(Cc2ccccc2F)CC1,-0.8921,–
CN1CCC(NCC(O)c2cccc(OCc3ccccc3)c2)CC1 (stereo unspecified),–,74.89
CCn1nc(C)c(NC(=O)c2cc(NC(=O)C3CC3)n(C)n2)c1C,–,0.1763
CC(C)COCCC(=O)Nc1nccs1,97.25,–
COCCNc1nnc(SCc2ccc(Br)cn2)s1,98.42,–
CCCN(CCOC)CC(=O)N(C)C,8.072,–
COCCNC(=O)c1nnn(Cc2ccccc2)c1OC,–,38.59
COC(=O)c1cnc(OC)cn1,10.7,–
CC[C@H](C)[C@H](N)C(=O)NC,-8.555,–
O=C(Nc1ccc2c(c1)OCO2)N1CCOCC1,-3.838,–
COCCC1(CO)CCCN(CC(N)=O)C1 (stereo unspecified),0.1422,–
OC[C@H]1CCCN1c1nccc(-c2cncnc2C2CCCCC2)n1,–,29.63
CCCc1nc2c(c(C)c(C)n2Cc2ccncc2)c(N)c1CC,–,-0.599
O=C1COc2ccc(S(=O)(=O)N3CCOCC3)c3c2N1CCC3,–,-24.36
CS(=O)(=O)Nc1nn(Cc2ccc(F)cc2)cc1Br,–,62.42

SMILES,Percent Effect (50 µM) [%],Percent Effect (10 µM) [%]
CCSc1cc(CN)ccn1,-10.09,–
CCOc1cccc(OCCNCCN)c1,3.655,–
CCc1nc(C2CCCN2CC(=O)NCCc2ccsc2)no1 (stereo unspecified),–,89.95
Cn1cc(CN2CC(C(=O)Nc3ccccc3)C3(CCOCC3)C2)cn1.O=C(O)C(F)(F)F (stereo unspecified),–,-1.627
CCCc1nc(NCCOC)c2c(n1)c(C)nn2CC,–,57.71
COCCNC(=O)CCC1CCN(CCCSC)CC1,11.51,–
CC1CCN(c2ncc3c(n2)CN(c2ccc(F)cc2)C3=O)CC1,–,19.77
CCn1ncnc1CN1CCC2(CCN(C)C2)CC1,28.33,–
CN(C)c1cc(CNC(=O)c2cnccn2)ccn1,–,21.24
CN1CCOC(C(=O)N(C)Cc2cccc(O)c2)C1 (stereo unspecified),-4.809,–
COCC(=O)N1CCCN(Cc2cnn(C)c2)CC1,1.219,–
CC(=O)c1csc(C(=O)N2CCCC2C(C)(C)O)c1 (stereo unspecified),-8.417,–
Nc1nnc(SCc2cn3ccccc3n2)s1,-6.062,–
CC(O)CNC(=O)NCc1cccnc1OC1CCCC1 (stereo unspecified),–,-1.891
CCC(NC(=O)c1cc(N)[nH]n1)c1nc(C)c[nH]1 (stereo unspecified),4.795,–
CN(Cc1cnccn1)C(=O)c1ccc(CSc2nnc[nH]2)o1,–,-8.183
CCOCC(C)OC(=O)c1ccnn1C (stereo unspecified),57.1,–
CC(=O)C1CN(C(=O)OC(C)(C)C)CCO1 (stereo unspecified),-6.486,–
CC(C)(C)Nc1nc(-c2cccnc2)c(-c2ccnc(NCCO)n2)s1,–,85.15
CCCc1nc(N2CCCCCC2)c2c(n1)c(C)nn2CC,–,14.57
OCCNc1nccc(-c2c[nH]nc2-c2cccnc2)n1,–,-8.104

SMILES,Percent Effect (50 µM) [%],Percent Effect (10 µM) [%]
CC(NC(=O)NCCN1CCCCCC1=O)c1nncn1C (stereo unspecified),–,3.231
Cc1oc(-c2ccccc2F)nc1C(=O)N(C)C,-3.464,–
CCS(=O)(=O)CCNC1CCN(c2nc3ccc(Cl)cc3s2)CC1,–,6.923
CC(=O)N1CCN(c2ncnc3cc4c(cc23)OCCO4)CC1,–,56.5
O=C1CCCN1CCCNS(=O)(=O)c1ccc(Br)s1,-1.058,–
CC(C)S(=O)(=O)N1CCN(C(=O)c2cnn(C)c2Cl)CC1,–,63.23
CN(C)C(=O)c1cc(-c2ccncc2)[nH]n1,–,-7.126
NC(=O)COc1ccc(CNCCn2cccn2)cc1,11.26,–
Cc1nn(C)c(=O)c2nn(-c3ccc(F)cc3)c(C)c12,–,-17.45
O=C(c1ccccc1-n1cccn1)N1CCSCC1,5.631,–
O=C(COc1ccc(F)cc1)Nc1ccon1,-3.156,–
N#Cc1c(Cl)nsc1NCc1cccnc1OCC(F)(F)F,–,25.91
O=c1cc(Cn2ccnc2)nc2n1CCCN(Cc1ccco1)C2,–,-0.8368
CC(=O)Nc1ncc(S(=O)(=O)N2CCN(C3CCCCC3)CC2)s1,–,-4.699
Cc1cccc(CN(CCO)Cc2nccn2C)n1,18.88,–
NC(=O)COC(=O)c1cc(Cl)cc(C(F)(F)F)c1,-16.81,–
Cc1ccoc1C(=O)NC1CCN(Cc2ccccc2F)CC1,–,-8.886
CCn1cc(NC(=O)c2cc(C)nc(N3CCOCC3)n2)cn1,–,48.82
Cc1nc(N2CCN(C(=O)c3ccco3)CC2)c2c(n1)c(C)nn2C,–,56.5
